{"source": "PubChem BioAssay AID2061310", "about": "(National Center for Advancing Translational Sciences (NCATS), 2025)", "note": "Records with an inconclusive call do not appear. Unmarked numbers belong to inactive results. Active and inactive are the calls of the source. Calls come from the whole dose curve; as a rule, active = well fitted curve in the direction sought with a large enough effect; inconclusive = small, poorly fitted or top-dose-only effect, or another doubt; inactive = no such curve, though single readings can be large or run the other way."}
{"molecular_target": "Retinal dehydrogenase 2 (Homo sapiens) (UniProt O94788)", "test": "qHTS for Inhibitors of the Aldehyde Dehydrogenase Family (ALDH1A2) Validation screens", "details": "fluorescence read-out; Potency: ALDH1A2 inhibition qHTS validation; series mostly up to 49.8 µM; activity, negative = inhibition: at the top concentration"}
{"compound": "CCOc1ccc(-c2cc(C(=O)N3CCN(c4ccccn4)CC3)c3ccccc3n2)cc1", "activity, negative = inhibition": "-9.2%"}
{"compound": "Cc1ccc(C(=O)Nc2cccc(C(=O)O)c2)cc1", "activity, negative = inhibition": "-31.7%"}
{"compound": "CCCN(CCC)C(=O)Cn1c(=O)n(-c2ccc(C)cc2)c(=O)c2ccc(C(=O)NCc3ccccc3Cl)cc21", "activity, negative = inhibition": "-1.51%"}
{"compound": "CC(C)N(CCC(=O)c1ccc2ccccc2c1)Cc1ccccc1", "Potency": "5.62 µM (active)"}
{"compound": "CCOC(=O)CSc1nc2c(sc3ccccc32)c(=O)n1CCCN1CCCC1", "activity, negative = inhibition": "0.849% [at 44.5 µM]"}
{"compound": "CC(C)(C)c1ccc(S(=O)(=O)/C=C/C#N)cc1", "Potency": "2.82 µM (active)"}
{"compound": "O=C(OC1C[C@@H]2CC3C[C@H](C1)N2CC3=O)c1c[nH]c2ccccc12", "note": "(some centres undefined)", "activity, negative = inhibition": "17.5%"}
{"compound": "N/C(=N\\OC(=O)c1ccccc1)c1ccccn1", "activity, negative = inhibition": "15.7%"}
{"compound": "CCOC(=O)CNS(=O)(=O)c1cc(-c2nnc(Nc3cccc(O)c3)c3ccccc23)ccc1C", "activity, negative = inhibition": "-1.24%"}
